For ten compounds, growth inhibition results are on record in PubChem BioAssay (NCI).

Assay [1] is described as follows: NCI Yeast Anticancer Drug Screen. Data for the rad50 strain (AID 155).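 Also: 0% = growth of vehicle-only cultures of the same strain.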 To be noted: S. cerevisiae rad50 strain growth inhibition, hits give high values. The essentials: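 Readout: growth inhibition relative to vehicle-treated cultures. Compound exposure was carried out in a genetically defined yeast strain deficient in DNA damage repair.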
The nature of assay [2]: NCI Yeast Anticancer Drug Screen. Data for the mec2-1 strain (AID 157). Conditions: S. cerevisiae mec2-1 strain, hits give high values. The essentials:
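Each compound was tested on mec2-1 yeast, a strain altered in DNA damage repair or cell cycle control. Growth inhibition is reported relative to vehicle.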

A short description of assay [3]: NCI Yeast Anticancer Drug Screen. Data for the sgs1 mgt1 strain (AID 161).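 Also: 0% = growth of cultures given vehicle only.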 To be noted: S. cerevisiae sgs1 mgt1 strain, hits give high values. The essentials:
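Test agents were incubated with a DNA-repair-mutant yeast strain. Growth was then read and compared against vehicle-treated controls.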

Assay [4] is described as follows: NCI Yeast Anticancer Drug Screen. Data for the cln2 rad14 strain (AID 165).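 Also: 0% = growth equal to vehicle treated cultures.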 Conditions: S. cerevisiae cln2 rad14 strain, hits give high values. The essentials:
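Test compounds were added to cln2 rad14 yeast cultures; inhibition of growth was then determined by comparison with vehicle treatment.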

Assay [5] can be described thus: NCI Yeast Anticancer Drug Screen. Data for the bub3 strain (AID 167). Conditions: S. cerevisiae bub3 mutant strain, hits give high values. The method in brief: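 Readout: yeast growth inhibition, expressed relative to vehicle-only wells. The test organism is a mutant strain from a panel with lesions in DNA repair or checkpoint genes.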
Assay [6] can be described thus: NCI Yeast Anticancer Drug Screen. Data for the mlh1 rad18 strain (AID 175). Conditions: S. cerevisiae mlh1 rad18 strain growth inhibition, hits give high values. The essentials: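 Inhibition values reflect reduced growth of mutant yeast versus vehicle-treated controls following compound exposure; the mutations affect DNA damage repair.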
[7] abbreviates: at 5.0 µM (retest, dose inferred, filed as 0.5).
Where [8] appears, read: at 50.0 µM (retest, dose inferred, filed as 5.0).

Molecules are shown by their SMILES. Compounds without any hit were thinned out: in the full panel of roughly 79,000, 15% have a hit. Unmarked numbers belong to inactive results. Activity calls are given as the source filed them. Rule as the data show it: active = growth inhibition above about 70%; inactive = the rest.

With `CC(CN(C)C)C(/C=C/c1ccccc1)=N\NC(=O)c1ccccc1` (stereo not given), the growth inhibition in assay [1] (setting [7]) was -14%; in assay [1] (setting [8]) it was 3%; in assay [1] (at 50.0 µM) it was 3.15%; in assay [2] (setting [7]), -7%; in assay [2] (setting [8]), -7%; in assay [2] (at 50.0 µM) it was 13.1%. Further, the growth inhibition is -4% in assay [3] (setting [7]); 3% in assay [3] (setting [8]); 3.05% in assay [3] (at 50.0 µM); -11% in assay [4] (setting [7]); -4% in assay [4] (setting [8]); 3.15% in assay [4] (at 50.0 µM). Further, the growth inhibition was -3% in assay [5] (setting [7]); -11% in assay [5] (setting [8]); -18.4% in assay [5] (at 50.0 µM); 2% in assay [6] (setting [7]); 11% in assay [6] (setting [8]); -3.6% in assay [6] (at 50.0 µM).
Regarding `C[C@]12CC[C@H](O)C[C@@H]1CC[C@@H]1[C@@H]2CC[C@]2(C)C=CC[C@@H]12`, the growth inhibition is -3% in assay [1] (setting [7]); 2% in assay [1] (setting [8]); 49.4% in assay [1] (at 50.0 µM); -7% in assay [2] (setting [7]); -4% in assay [2] (setting [8]); 33.4% in assay [2] (at 50.0 µM). Further, the growth inhibition in assay [3] (setting [7]) was -21%; in assay [3] (setting [8]), 1%; in assay [3] (at 50.0 µM), 46.8%; in assay [4] (setting [7]), -6%; in assay [4] (setting [8]) it was 0%; in assay [4] (at 50.0 µM), 77.5% (active). Moreover, the growth inhibition is 9% in assay [5] (setting [7]); 23% in assay [5] (setting [8]); 95.1% (active) in assay [5] (at 50.0 µM); -24% in assay [6] (setting [7]); 33% in assay [6] (setting [8]); 58.8% in assay [6] (at 50.0 µM).
Consider `CCC[CH2][Ge]([CH2]CCC)([CH2]CCC)[O]C(=O)C(OC(C)=O)c1ccccc1` (stereo not given), for which the growth inhibition in assay [1] (setting [7]) was 95% (active); in assay [1] (setting [8]), 95% (active); in assay [1] (at 50.0 µM), 78% (active); in assay [2] (setting [7]), 85% (active); in assay [2] (setting [8]), 85% (active); in assay [2] (at 50.0 µM), 75.2% (active). Besides, the growth inhibition in assay [3] (setting [7]) is 98% (active); in assay [3] (setting [8]), 98% (active); in assay [3] (at 50.0 µM), 86% (active); in assay [4] (setting [7]) it was 55%; in assay [4] (setting [8]) it was 55%; in assay [4] (at 50.0 µM) it was 71% (active). The growth inhibition is 62% in assay [5] (setting [7]); 62% in assay [5] (setting [8]); 85% (active) in assay [5] (at 50.0 µM); 87% (active) in assay [6] (setting [7]); 87% (active) in assay [6] (setting [8]); 79.5% (active) in assay [6] (at 50.0 µM).
Take `Fc1ccc(OCCC(Cn2ccnc2)c2ccc(Cl)cc2Cl)cc1` (stereo not given): the growth inhibition in assay [1] (setting [7]) was 82% (active); in assay [1] (setting [8]), 99% (active); in assay [1] (at 50.0 µM), 98.7% (active); in assay [2] (setting [7]) it was 56%; in assay [2] (setting [8]) it was 91% (active); in assay [2] (at 50.0 µM) it was 99.8% (active). Also, the growth inhibition in assay [3] (setting [7]) is 71% (active); in assay [3] (setting [8]), 96% (active); in assay [3] (at 50.0 µM), 95.2% (active); in assay [4] (setting [7]), 61%; in assay [4] (setting [8]) it was 92% (active); in assay [4] (at 50.0 µM) it was 94.7% (active). The growth inhibition is 83% (active) in assay [5] (setting [7]); 94% (active) in assay [5] (setting [8]); 99.2% (active) in assay [5] (at 50.0 µM); 55% in assay [6] (setting [7]); 99% (active) in assay [6] (setting [8]); 95.1% (active) in assay [6] (at 50.0 µM).
Turning to `Nc1cc2c(nc3c4ccccc4c(N)cc3[n+]2-c2cccc3ccccc23)c2ccccc12` (tested in a mixture with another compound), the growth inhibition is 95% (active) in assay [1] (setting [7]); 92% (active) in assay [1] (setting [8]); 89.4% (active) in assay [1] (at 50.0 µM); 62% in assay [2] (setting [7]); 92% (active) in assay [2] (setting [8]); 90.2% (active) in assay [2] (at 50.0 µM). Further, the growth inhibition was 59% in assay [3] (setting [7]); 94% (active) in assay [3] (setting [8]); 89.2% (active) in assay [3] (at 50.0 µM); 31% in assay [4] (setting [7]); 89% (active) in assay [4] (setting [8]); 84.5% (active) in assay [4] (at 50.0 µM). The growth inhibition in assay [5] (setting [7]) is 61%; in assay [5] (setting [8]) it was 91% (active); in assay [5] (at 50.0 µM), 84.8% (active); in assay [6] (setting [7]) it was 79% (active); in assay [6] (setting [8]) it was 91% (active); in assay [6] (at 50.0 µM) it was 89.8% (active).
For `Cc1ccc(C(=O)/C(Cl)=N/O)cc1`, the growth inhibition was 32% in assay [1] (setting [7]); 99% (active) in assay [1] (setting [8]); 98.8% (active) in assay [1] (at 50.0 µM); 10% in assay [2] (setting [7]); 100% (active) in assay [2] (setting [8]); 99.1% (active) in assay [2] (at 50.0 µM). The growth inhibition in assay [3] (setting [7]) was 13%; in assay [3] (setting [8]), 100% (active); in assay [3] (at 50.0 µM) it was 97.8% (active); in assay [4] (setting [7]), 0%; in assay [4] (setting [8]), 99% (active); in assay [4] (at 50.0 µM) it was 78.7% (active). Besides, the growth inhibition is 3% in assay [5] (setting [7]); 99% (active) in assay [5] (setting [8]); 98.8% (active) in assay [5] (at 50.0 µM); 27% in assay [6] (setting [7]); 99% (active) in assay [6] (setting [8]); 98.5% (active) in assay [6] (at 50.0 µM).
On to `COc1cccc2c1C(=O)c1c(O)c3c(c(O)c1C2=O)C[C@@](O)(C(C)=O)C[C@@H]3OC1CC(N(CCO)Cc2ccccc2)C(O)C(C)O1` (stereo not given in full), for which the growth inhibition in assay [1] (setting [7]) is 97% (active); in assay [1] (setting [8]), 99% (active); in assay [1] (at 50.0 µM) it was 91.2% (active); in assay [2] (setting [7]) it was 99% (active); in assay [2] (setting [8]), 100% (active); in assay [2] (at 50.0 µM), 91.3% (active). The growth inhibition in assay [3] (setting [7]) is 95% (active); in assay [3] (setting [8]), 99% (active); in assay [3] (at 50.0 µM), 91.5% (active); in assay [4] (setting [7]) it was 90% (active); in assay [4] (setting [8]), 97% (active); in assay [4] (at 50.0 µM) it was 90.8% (active). The growth inhibition in assay [5] (setting [7]) is 98% (active); in assay [5] (setting [8]) it was 99% (active); in assay [5] (at 50.0 µM), 89.4% (active); in assay [6] (setting [7]), 95% (active); in assay [6] (setting [8]) it was 99% (active); in assay [6] (at 50.0 µM) it was 90.8% (active).
With `CC(C)(C)C(OC(=O)Nc1ccccc1)C(C)(C)C`, the growth inhibition was -1% in assay [1] (setting [7]); 29% in assay [1] (setting [8]); -0.7% in assay [1] (at 50.0 µM); -18% in assay [2] (setting [7]); -5% in assay [2] (setting [8]); -2.2% in assay [2] (at 50.0 µM). Also, the growth inhibition in assay [3] (setting [7]) is 4%; in assay [3] (setting [8]) it was 8%; in assay [3] (at 50.0 µM) it was -9.55%; in assay [4] (setting [7]) it was 9%; in assay [4] (setting [8]) it was 16%; in assay [4] (at 50.0 µM), -61.5%. Further, the growth inhibition in assay [5] (setting [7]) is -1%; in assay [5] (setting [8]), 37%; in assay [5] (at 50.0 µM), 5.1%; in assay [6] (setting [7]), 9%; in assay [6] (setting [8]), 36%; in assay [6] (at 50.0 µM) it was 6.25%.
For the compound `Nc1ccc(S(=O)(=O)C23CC4CC(CC(C4)C2)C3)cc1`, the growth inhibition is -2% in assay [1] (setting [7]); 96% (active) in assay [1] (setting [8]); 97.9% (active) in assay [1] (at 50.0 µM); -16% in assay [2] (setting [7]); 98% (active) in assay [2] (setting [8]); 98.8% (active) in assay [2] (at 50.0 µM). The growth inhibition in assay [3] (setting [7]) was -3%; in assay [3] (setting [8]) it was 98% (active); in assay [3] (at 50.0 µM) it was 97.7% (active); in assay [4] (setting [7]), 1%; in assay [4] (setting [8]), 93% (active); in assay [4] (at 50.0 µM), 93.5% (active). Besides, the growth inhibition in assay [5] (setting [7]) was 64%; in assay [5] (setting [8]), 98% (active); in assay [5] (at 50.0 µM) it was 95.8% (active); in assay [6] (setting [7]) it was 13%; in assay [6] (setting [8]) it was 98% (active); in assay [6] (at 50.0 µM), 97.5% (active).
Take `[Cu+2].c1ccc2n[nH]nc2c1`: the growth inhibition in assay [1] (setting [7]) is 99% (active); in assay [1] (setting [8]), 99% (active); in assay [1] (at 50.0 µM), 98.8% (active); in assay [2] (setting [7]) it was 99% (active); in assay [2] (setting [8]) it was 99% (active); in assay [2] (at 50.0 µM) it was 99.3% (active). Besides, the growth inhibition in assay [3] (setting [7]) was 98% (active); in assay [3] (setting [8]), 99% (active); in assay [3] (at 50.0 µM), 98.5% (active); in assay [4] (setting [7]) it was 70% (active); in assay [4] (setting [8]) it was 99% (active); in assay [4] (at 50.0 µM), 98.3% (active). For the same compound, the growth inhibition in assay [5] (setting [7]) was 96% (active); in assay [5] (setting [8]), 99% (active); in assay [5] (at 50.0 µM), 98.6% (active); in assay [6] (setting [7]), 99% (active); in assay [6] (setting [8]), 99% (active); in assay [6] (at 50.0 µM), 98.7% (active).
